In PubChem BioAssay (NCATS):
Records with an inconclusive call do not appear. The source made the active and inactive calls. Unless noted, calls follow the shape of the dose curve; as a rule, active = well fitted curve in either direction with a large enough effect (not every such curve was filed as active); inconclusive = small, poorly fitted or top-dose-only effect, or another doubt; inactive = flat fitted curve, though single readings scatter.

Legend:
[1] = AP1 Signaling Pathway (AID 357); details: ME-180 (cervical carcinoma) AP-1-bla reporter, EGF-induced, beta-lactamase ratio, 5 h; at 17.2 µM (top of the series) unless noted; also: % is scaled to controls: 0 for no effect and ±100 for the full control effect
Method in brief: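 AP-1-bla ME-180 cells with beta-lactamase reporter under AP-1 response element, stimulated with EC50 EGF; compounds titrated, 5 hours at 37 degrees Celsius. CCF4 read at 460/530 nm ratio; positive and negative modulators judged by AC50.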

[2] = NFAT Signaling Pathway (AID 444); details: Jurkat NFAT-bla M1, carbachol, beta-lactamase ratio, 5 h; at 17.2 µM (top of the series) unless noted;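 also: carbachol stimulus at about its EC50 of 1 µM final; % is scaled to controls: 0 for no effect and ±100 for the full control effect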
Method in brief: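 Jurkat cells carrying an NFAT-driven β-lactamase reporter and co-transfected muscarinic M1 receptor were treated with compound plus carbachol (1 uM final, an EC50 level) for 5 h at 37 °C. CCF4 loading followed for 1 h at RT; 460/530 nm ratio gave %activity.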

[3] = target: Glucocorticoid receptor (Homo sapiens) (UniProt P04150); assay: GR-GFP Redistribution (AID 450;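 active = compounds whose dose series gives a full or clear partial fitted curve of increased nuclear translocation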; also: potency is read from the fitted curve at half-maximal effect); details: U2OS GR-GFP nuclear translocation, laser cytometry, 2 h
Glucocorticoid receptor (Homo sapiens), sequence (P04150 whole entry, looked up, the tested form may be a part): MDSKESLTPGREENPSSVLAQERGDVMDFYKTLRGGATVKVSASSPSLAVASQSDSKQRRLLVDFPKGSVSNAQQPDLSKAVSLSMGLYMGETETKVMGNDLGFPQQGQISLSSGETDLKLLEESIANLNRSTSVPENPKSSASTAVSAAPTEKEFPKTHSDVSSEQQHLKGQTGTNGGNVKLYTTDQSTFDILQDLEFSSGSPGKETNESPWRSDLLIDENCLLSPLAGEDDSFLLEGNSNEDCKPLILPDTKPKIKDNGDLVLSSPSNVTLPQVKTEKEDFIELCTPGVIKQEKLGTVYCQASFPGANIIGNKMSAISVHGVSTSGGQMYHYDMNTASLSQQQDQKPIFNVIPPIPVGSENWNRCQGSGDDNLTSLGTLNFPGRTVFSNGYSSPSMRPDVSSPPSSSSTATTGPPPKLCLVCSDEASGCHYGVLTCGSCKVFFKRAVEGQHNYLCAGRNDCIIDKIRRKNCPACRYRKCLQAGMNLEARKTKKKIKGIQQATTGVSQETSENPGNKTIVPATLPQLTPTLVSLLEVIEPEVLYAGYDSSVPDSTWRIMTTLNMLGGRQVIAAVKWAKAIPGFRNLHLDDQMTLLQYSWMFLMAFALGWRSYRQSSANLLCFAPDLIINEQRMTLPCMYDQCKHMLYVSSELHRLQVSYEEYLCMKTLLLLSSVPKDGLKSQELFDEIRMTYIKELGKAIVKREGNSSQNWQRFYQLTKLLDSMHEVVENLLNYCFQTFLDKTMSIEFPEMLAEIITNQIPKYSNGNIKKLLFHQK

[4] = target: Glucocorticoid receptor (Homo sapiens) (UniProt P04150); assay: GR-EFC Redistribution (AID 451; calls by dose curve; also: potency is read from the fitted curve at half-maximal effect); details: CHO-K1 GR-EFC translocation, beta-gal luminescence, 2 h
Method in brief: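 CHO-K1 cells stably expressing nuclear-localized β-gal enzyme acceptor and GR fused C-terminally to the enzyme donor fragment; ligand-driven nuclear translocation restores β-gal by complementation. Compounds titrated up to 46 uM final, 2 h at 37 °C; luminescence read.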

[5] = target: Mitogen-activated protein kinase 10 (Mus musculus) (UniProt Q61831); assay: JNK3 AlphaScreen Assay (AID 530);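 also: kinase came from lysate of stimulated human HepG2 cells; signal reports phosphorylation of biotinylated GST-cJun 1-79 at Ser73 with 10 µM ATP; % is scaled to controls: 0 for no effect and ±100 for the full control effect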
Method in brief: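 Biotinylated GST-cJun(1-79) served as substrate for JNK3 in HepG2 lysates stimulated with IL-1beta and TNF-alpha. ATP was 10 uM final, pH 7.6. Ser73 phosphorylation was quantified by AlphaScreen (680 nm excitation).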

[6] = target: 3',5'-cyclic-AMP phosphodiesterase 4B (Homo sapiens) (UniProt Q07343); assay: qHTS Assay for Inhibitors of PDE-IV (AID 607; active = well fitted activation curve with a large enough effect in the main read-out, with a control signal flat, not every such curve was filed as active; also: % of control where 0% means no effect)
3',5'-cyclic-AMP phosphodiesterase 4B (Homo sapiens), sequence (Q07343 whole entry, looked up): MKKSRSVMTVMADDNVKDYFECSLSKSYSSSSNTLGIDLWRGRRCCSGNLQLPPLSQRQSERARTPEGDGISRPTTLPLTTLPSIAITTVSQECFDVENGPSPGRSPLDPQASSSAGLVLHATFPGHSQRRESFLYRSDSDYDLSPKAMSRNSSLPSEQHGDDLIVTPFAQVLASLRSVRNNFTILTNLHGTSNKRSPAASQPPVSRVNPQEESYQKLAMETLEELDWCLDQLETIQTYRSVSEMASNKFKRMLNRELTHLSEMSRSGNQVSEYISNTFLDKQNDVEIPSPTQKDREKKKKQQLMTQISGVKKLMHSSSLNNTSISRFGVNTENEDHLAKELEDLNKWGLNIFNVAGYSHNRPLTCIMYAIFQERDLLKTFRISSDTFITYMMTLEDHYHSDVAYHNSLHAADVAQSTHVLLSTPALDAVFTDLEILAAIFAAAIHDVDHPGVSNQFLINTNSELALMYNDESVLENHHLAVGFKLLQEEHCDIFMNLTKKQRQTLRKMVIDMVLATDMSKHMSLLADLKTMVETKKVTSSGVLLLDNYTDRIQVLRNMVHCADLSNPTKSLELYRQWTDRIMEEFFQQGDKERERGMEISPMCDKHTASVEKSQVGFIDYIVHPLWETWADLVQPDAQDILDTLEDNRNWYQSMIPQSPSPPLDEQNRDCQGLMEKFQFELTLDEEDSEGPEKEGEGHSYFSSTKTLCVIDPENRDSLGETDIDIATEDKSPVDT
Method in brief: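 HEK293 ACTOne cells with CNG channel (1000/well), endogenous PDE4; membrane potential dye, compounds up to 22.9 uM final. Fluorescence Ex 535/Em 590; RO 20-1724 (100 uM final) as reference.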

[7] = target: Guanine nucleotide-binding protein G(i) subunit alpha-1 (Homo sapiens) (UniProt P63096); assay: qHTS Assay for Inhibitors of RGS12 GoLoco Motif Activity (Green Fluorophore) (AID 879; active = well fitted curve in the direction sought with a large enough effect; an effect the other way counts as inactive or inconclusive;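 also: 0% = labeled peptide with Gαi1 and full inhibition = labeled peptide alone without protein; negative values mean loss of peptide binding seen as reduced polarization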)
Guanine nucleotide-binding protein G(i) subunit alpha-1 (Homo sapiens), sequence (P63096 whole entry, looked up): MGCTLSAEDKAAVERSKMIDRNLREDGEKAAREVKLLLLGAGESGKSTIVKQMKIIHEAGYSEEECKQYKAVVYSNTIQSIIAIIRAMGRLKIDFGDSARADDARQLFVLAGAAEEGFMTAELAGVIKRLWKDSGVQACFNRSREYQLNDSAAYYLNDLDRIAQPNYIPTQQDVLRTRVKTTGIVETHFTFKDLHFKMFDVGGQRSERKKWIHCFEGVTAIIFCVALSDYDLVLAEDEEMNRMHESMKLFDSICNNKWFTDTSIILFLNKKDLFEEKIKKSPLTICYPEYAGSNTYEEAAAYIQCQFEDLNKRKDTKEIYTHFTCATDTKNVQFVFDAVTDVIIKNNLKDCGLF
Method in brief: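 A drop in FITC polarization marked displacement of the FITC-tagged RGS12 GoLoco peptide (10 nM) from Gαi1 (50 nM). Compounds were incubated 10 min at room temperature in Tris pH 7.5 buffer containing 150 mM NaCl, 0.1 mM GDP and 0.05% NP40; unlabeled peptide titration served as control.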

[8] = qHTS Assay for Identification of Small Molecule Agonists for Thrombopoietin (TPO) Signaling Pathway (AID 917; active = well fitted curve in the direction sought with a large enough effect; an effect the other way counts as inactive or inconclusive; also: % is scaled to controls: 0 for no effect and ±100 for the full control effect)
Method in brief: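 Quantitative HTS for pathway activators: compounds were pin-transferred onto IL-3-starved Ba/F3 cells expressing human TPO receptor, TPO was added at its EC50 (26 pM final), and after 24 hrs at 37 C reporter luciferase was measured.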

[9] = target: Muscarinic acetylcholine receptor M1 (Rattus norvegicus) (UniProt P08482); assay: qHTS Assay for Antagonists of Acetylcholine Muscarinic M1 Receptor: Measurement of IP-One Response (AID 944; active = well fitted curve in the direction sought with a large enough effect; an effect the other way counts as inactive or inconclusive; also: nearly all actives have a fitted effect of over 75% in size)
Muscarinic acetylcholine receptor M1 (Rattus norvegicus), sequence (P08482 whole entry, looked up): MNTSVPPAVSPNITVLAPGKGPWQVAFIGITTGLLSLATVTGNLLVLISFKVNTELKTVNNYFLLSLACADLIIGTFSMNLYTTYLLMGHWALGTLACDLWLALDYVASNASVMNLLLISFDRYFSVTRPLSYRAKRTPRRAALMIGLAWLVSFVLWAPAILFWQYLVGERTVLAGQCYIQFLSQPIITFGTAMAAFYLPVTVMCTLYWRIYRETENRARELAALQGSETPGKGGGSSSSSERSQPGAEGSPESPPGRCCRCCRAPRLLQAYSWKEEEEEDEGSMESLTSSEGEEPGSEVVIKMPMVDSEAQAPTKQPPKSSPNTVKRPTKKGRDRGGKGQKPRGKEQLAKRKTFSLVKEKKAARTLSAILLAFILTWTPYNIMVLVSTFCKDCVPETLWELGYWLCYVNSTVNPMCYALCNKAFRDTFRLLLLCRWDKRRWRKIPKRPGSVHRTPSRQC
Method in brief: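 Read-out: HTRF competition between d2-IP1 and Eu-cryptate anti-IP1 antibody, emission 620 and 665 nm. Stimulus was carbachol, EC80 (200 nM), for 30 min in M1-CHO cells (rat receptor), after 10 min compound pre-treatment.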

[10] = target: Pyruvate kinase (Leishmania mexicana) (UniProt Q27686); assay: qHTS Validation Assay for Inhibitors of Leishmania Mexicana Pyruvate Kinase (AID 945; active = well fitted curve in the direction sought with a large enough effect; an effect the other way counts as inactive or inconclusive;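 also: 0% = DMSO only neutral control wells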)
Pyruvate kinase (Leishmania mexicana), sequence (Q27686 2-499 E452W): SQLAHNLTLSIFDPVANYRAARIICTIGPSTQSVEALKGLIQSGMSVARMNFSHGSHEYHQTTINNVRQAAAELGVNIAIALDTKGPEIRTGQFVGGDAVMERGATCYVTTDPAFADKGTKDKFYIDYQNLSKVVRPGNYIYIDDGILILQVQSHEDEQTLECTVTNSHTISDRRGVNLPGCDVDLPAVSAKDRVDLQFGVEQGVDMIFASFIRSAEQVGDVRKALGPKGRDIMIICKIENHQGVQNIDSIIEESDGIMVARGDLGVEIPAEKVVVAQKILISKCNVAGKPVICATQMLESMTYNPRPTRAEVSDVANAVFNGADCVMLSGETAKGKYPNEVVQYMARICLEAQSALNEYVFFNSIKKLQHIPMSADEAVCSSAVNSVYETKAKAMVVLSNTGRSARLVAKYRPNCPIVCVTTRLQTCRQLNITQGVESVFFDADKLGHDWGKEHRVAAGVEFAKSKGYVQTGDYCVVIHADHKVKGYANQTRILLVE
Method in brief: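 Mutant LmPYK (E451W), 0.2 nM, plus 0.5 mM PEP and 0.1 mM ADP in 50 mM imidazole pH 7.2 containing 0.01% Tween 20 and 0.05% BSA. Incubated 1 h at room temperature; luminescence via PKLight, normalized to DMSO.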

[11] = target: Pyruvate kinase PKM (Homo sapiens) (UniProt P14618); assay: qHTS Assay for Activators of Human Muscle Pyruvate Kinase (AID 954; active = well fitted curve in the direction sought with a large enough effect, not every such curve was filed as active;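 also: 0% = uninhibited enzyme and -100% = no enzyme or full thiadiazolimine inhibition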)
Pyruvate kinase PKM (Homo sapiens), sequence (P14618 whole entry, looked up): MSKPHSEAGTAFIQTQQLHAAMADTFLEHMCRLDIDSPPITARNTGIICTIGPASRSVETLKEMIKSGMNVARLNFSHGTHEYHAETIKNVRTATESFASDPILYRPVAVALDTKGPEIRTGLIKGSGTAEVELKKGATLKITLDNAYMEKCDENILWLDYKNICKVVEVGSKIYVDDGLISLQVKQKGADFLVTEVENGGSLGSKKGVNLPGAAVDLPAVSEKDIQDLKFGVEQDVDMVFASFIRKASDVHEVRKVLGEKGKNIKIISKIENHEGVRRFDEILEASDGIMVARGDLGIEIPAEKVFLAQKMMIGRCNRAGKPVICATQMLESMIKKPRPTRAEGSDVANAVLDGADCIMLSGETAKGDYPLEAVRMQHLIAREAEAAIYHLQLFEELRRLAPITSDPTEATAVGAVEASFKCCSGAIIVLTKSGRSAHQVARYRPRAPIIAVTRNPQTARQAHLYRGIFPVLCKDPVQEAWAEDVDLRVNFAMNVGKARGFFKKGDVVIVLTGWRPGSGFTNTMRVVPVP
Method in brief: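 Compound pinned into substrate mix (0.5 mM PEP, 0.1 mM ADP), then 0.1 nM PKM2 added; 1 h, RT. Stop/detection luciferase reagent added, luminescence read. Normalized to no-inhibition and no-enzyme or reference-inhibitor controls.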

[12] = target: Alpha-galactosidase (Coffea arabica) (UniProt Q42656); assay: Counterscreen for Glucocerebrosidase Inhibitors: qHTS Assay for Coffee Bean alpha-Galactosidase at pH 4.5 (AID 957; active = well fitted curve in the direction sought with a large enough effect; an effect the other way counts as inactive or inconclusive;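 also: plate controls were enzyme alone for no effect and no enzyme for full effect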)
Alpha-galactosidase (Coffea arabica), sequence (Q42656 whole entry, looked up): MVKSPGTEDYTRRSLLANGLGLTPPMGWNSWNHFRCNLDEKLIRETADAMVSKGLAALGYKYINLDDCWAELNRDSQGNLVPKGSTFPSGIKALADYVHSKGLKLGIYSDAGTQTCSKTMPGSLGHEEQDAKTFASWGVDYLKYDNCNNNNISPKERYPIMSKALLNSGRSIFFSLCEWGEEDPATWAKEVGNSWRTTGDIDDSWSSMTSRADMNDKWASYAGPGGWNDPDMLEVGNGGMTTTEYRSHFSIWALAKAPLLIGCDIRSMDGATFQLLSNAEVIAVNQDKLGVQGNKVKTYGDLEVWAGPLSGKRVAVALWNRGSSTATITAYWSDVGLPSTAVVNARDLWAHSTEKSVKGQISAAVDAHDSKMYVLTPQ
Method in brief: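 Fluorogenic read-out: 4-methylumbelliferone at Ex 365/Em 440 nm after NaOH/glycine stop (pH 10). Enzyme 2 nM, 4-MU-alpha-galactoside 80 uM, citrate buffer pH 4.5, 20 min RT; normalized to no-enzyme and enzyme controls.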

[13] = target: Alpha-galactosidase A (Homo sapiens) (UniProt P06280); assay: Counterscreen for Glucocerebrosidase Inhibitors: qHTS Assay for Human alpha-Galactosidase at pH 4.5 (AID 992; active = well fitted curve in the direction sought with a large enough effect; an effect the other way counts as inactive or inconclusive; also: 0% is about no effect)
Alpha-galactosidase A (Homo sapiens), sequence (P06280 whole entry, looked up): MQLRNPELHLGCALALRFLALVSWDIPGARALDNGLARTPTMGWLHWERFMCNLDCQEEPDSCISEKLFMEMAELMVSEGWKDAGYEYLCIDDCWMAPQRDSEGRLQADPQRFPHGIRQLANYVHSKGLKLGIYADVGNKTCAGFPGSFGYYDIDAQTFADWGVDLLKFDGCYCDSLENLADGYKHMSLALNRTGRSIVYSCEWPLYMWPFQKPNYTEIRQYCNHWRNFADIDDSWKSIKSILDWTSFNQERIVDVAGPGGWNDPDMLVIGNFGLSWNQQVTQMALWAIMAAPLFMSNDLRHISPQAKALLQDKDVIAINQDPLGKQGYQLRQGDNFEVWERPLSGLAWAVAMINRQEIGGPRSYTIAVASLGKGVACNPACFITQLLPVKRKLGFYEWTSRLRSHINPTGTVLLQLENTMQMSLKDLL
Method in brief: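 Steps: enzyme (2 nM final), then compound across 0.7 nM to 77 uM, then 80 uM fluorogenic galactopyranoside substrate; incubate 20 min at room temperature; quench at pH 10; measure fluorescence at 365/440 nm.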

[14] = target: alpha-glucosidase (Oryza sativa, rice) (UniProt Q653V4); assay: Counterscreen for Glucocerebrosidase Inhibitors: qHTS Assay for Rice alpha-Glucosidase at pH 5.0 (AID 997; active = well fitted curve in the direction sought with a large enough effect; an effect the other way counts as inactive or inconclusive;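 also: 0% = full activity with enzyme and -100% = basal without enzyme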)
Method in brief: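 Endpoint fluorogenic assay at pH 5.0: compounds (0.7 nM to 77 uM) titrated against 4 nM rice enzyme and 400 uM 4-MU-alpha-glucoside for 20 min at room temperature; NaOH/glycine stop, read ex 365/em 440 nm, Hill-fitted AC50.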

[15] = target: Alpha-galactosidase (Coffea arabica) (UniProt Q42656); assay: Counterscreen for Glucocerebrosidase Inhibitors: qHTS Assay for Coffee Bean alpha-Galactosidase at pH 5.9 (AID 998; active = well fitted curve in the direction sought with a large enough effect; an effect the other way counts as inactive or inconclusive;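 also: plate controls were uninhibited enzyme for no effect and no-enzyme basal signal for full effect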)
Method in brief: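 In 50 mM citric acid pH 5.9 with 0.005% Tween-20, coffee bean enzyme hydrolyses 80 uM 4-MU alpha-D-galactopyranoside over 20 min at RT. Activity is normalized to controls; AC50 comes from Hill-modelled concentration-response data.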

[16] = Stat Signaling Pathway (AID 446)
Method in brief: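 Normalization used AC90 stimulation (300 pM IL-6) and AC90 inhibition (125 nM pan-JAK inhibitor at 40 pM IL-6). The underlying signal is SIE-driven beta-lactamase in ME-180 cells after 5 h IL-6 exposure with compound.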

[17] = qHTS Assay for Identification of Small Molecule Antagonists for NFkB Signaling Pathway (AID 895; active = well fitted inhibition curve with a large enough effect in the signal ratio, with a control signal flat, not every such curve was filed as active; the % refers to the signal ratio; also: % is scaled to controls: 0 for no effect and ±100 for the full control effect)
Method in brief: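 NFkB-bla ME-180 cervical carcinoma cells with beta-lactamase reporter under NFkB response element; compounds added, then TNF alpha at 10 pM final (EC50), 5 h at 37 C. LiveBLAzer substrate 2 h, room temperature; emission 460/530 nm at 405 nm excitation.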

C=CCN1CC[C@@]23CCCC[C@@H]2[C@@H]1Cc1ccc(O)cc13
inactive: activity change, negative = inhibition [1] -10.4% [at 38 µM] | activity change, negative = inhibition [2] -24.3% [at 38 µM] | Potency [3] > 46 µM | Potency [4] > 46 µM | outcome [5] | outcome [6] | Potency [7] | outcome [8] | Potency [9] | Potency [10] | outcome [11] | outcome [12] | outcome [13] | outcome [14] | outcome [15]

O=c1[nH]c(=O)n(CCc2ccccc2)c(O)c1C=NCCN1CCNCC1
inactive: activity change, negative = inhibition [1] 17.3% | outcome [16] | Potency [3] > 20.6 µM

CCCCc1nc(N2CCNCC2)c(C#N)c2c1CSC(C)(C)C2
inactive: activity change, negative = inhibition [1] 3.85% | outcome [16] | Potency [3] > 20.6 µM

CC(C)(C)c1ccc(O)c(C[N+](C)(C)C)c1
inactive: activity change, negative = inhibition [1] -0.0649% [at 7.69 µM] | activity change, negative = inhibition [2] -16.5% [at 7.69 µM] | Potency [3] > 46 µM | Potency [4] > 9.22 µM | activity change, negative = inhibition [5] -0.903% [at 11.4 µM] | outcome [6]

CCC(=NCCOc1ccc(Cl)cc1)c1c(O)n(C)c(=O)n(C)c1=O
inactive: activity change, negative = inhibition [1] -1.65% | outcome [16] | Potency [3] > 20.6 µM

CC(=O)C1(c2ccccc2)CCNCC1
inactive: activity change, negative = inhibition [1] 6.36% | activity change, negative = inhibition [2] -17.3% | Potency [3] > 20.6 µM

COc1ccc(Cn2c(O)c(C=NCCCn3ccnc3)c(=O)[nH]c2=O)cc1
inactive: activity change, negative = inhibition [1] -15.8% | activity change, negative = inhibition [2] -15.1% | Potency [3] > 20.6 µM

CC[C@H](CO)NC(=O)[C@@H]1C=C2c3cccc4c3c(cn4C)C[C@@H]2N(C)C1
inactive: activity change, negative = inhibition [1] -3.22% [at 38 µM] | activity change, negative = inhibition [2] -10.9% [at 38 µM] | outcome [5] | outcome [6] | Potency [17] | outcome [8] | Potency [10] | outcome [11] | outcome [13] | outcome [14] | outcome [15]
